Results from the supplement of paper PMC8371130.
Structures can show the parent of a compound that is named as a salt.

Test system: HL-1
Experiment: relative cell viability (CellTiter-Glo) vs DMSO control (% of DMSO control); higher = more viable cells
Outline: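 Viability of HL-1 mouse atrial cardiomyocytes was assessed by CellTiter-Glo luminescence and normalised to vehicle-treated control cells. Cells were plated in 384-well plates at 1000 cells per well with compounds at 40, 200, 1000 or 5000 nM in 0.01% DMSO, and one day later were placed at 1% O2 for 48 h, then reoxygenated for 24 h, or kept in normoxia for the same duration.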

[1] = oxygen condition: hypoxia 48 h (1% O2) + reoxygenation 24 h, 40 nM
[2] = oxygen condition: hypoxia 48 h (1% O2) + reoxygenation 24 h, 200 nM
[3] = oxygen condition: hypoxia 48 h (1% O2) + reoxygenation 24 h, 1000 nM
[4] = oxygen condition: hypoxia 48 h (1% O2) + reoxygenation 24 h, 5000 nM
[5] = oxygen condition: normoxia 72 h, 40 nM
[6] = oxygen condition: normoxia 72 h, 200 nM
[7] = oxygen condition: normoxia 72 h, 1000 nM
[8] = oxygen condition: normoxia 72 h, 5000 nM

SMILES | relative cell viability [1] | relative cell viability [2] | relative cell viability [3] | relative cell viability [4] | relative cell viability [5] | relative cell viability [6] | relative cell viability [7] | relative cell viability [8]
O=C(Nc1c(Cl)cncc1Cl)c1ccc(OC(F)F)c(OCC2CC2)c1 [Roflumilast] | 101 | 82.1 | 92.9 | 99 | 90.6 | 84.6 | 93.7 | 93.6
CNCC[C@H](Oc1cccc2ccccc12)c1cccs1 [Duloxetine HCl] | 92 | 96 | 99.8 | 92.8 | 89.9 | 94.3 | 106 | 104
CCNC(=O)CCC/C=C\C[C@@H]1[C@@H](/C=C/[C@@H](O)CCc2ccccc2)[C@H](O)C[C@@H]1O [Bimatoprost] | 104 | 107 | 108 | 105 | 104 | 101 | 105 | 107
C[C@]12CC[C@@H]3c4ccc(O)cc4CC[C@H]3[C@@H]1CCC2=O [Estrone] | 102 | 107 | 107 | 109 | 102 | 105 | 107 | 115
Clc1ccc(C(c2ccccc2Cl)C(Cl)Cl)cc1 (centres undefined) [Mitotane] | 108 | 105 | 107 | 102 | 104 | 110 | 106 | 121
O=C(c1cc(Cc2n[nH]c(=O)c3ccccc23)ccc1F)N1CCN(C(=O)C2CC2)CC1 [Olaparib] | 86.7 | 84.4 | 76.2 | 61.1 | 79 | 86.6 | 70.1 | 60
CCN(CC)CC(=O)Nc1c(C)cccc1C [Lidocaine] | 111 | 106 | 104 | 111 | 112 | 108 | 109 | 112
NS(=O)(=O)c1cc2c(cc1Cl)N=C(CSCc1ccccc1)NS2(=O)=O [Benzthiazide] | 103 | 99.8 | 99.3 | 107 | 99.7 | 93.8 | 100 | 105
C[C@@H](CN1CC(=O)NC(=O)C1)N1CC(=O)NC(=O)C1 [Dexrazoxane Hydrochloride] | 98.2 | 105 | 104 | 106 | 101 | 96.3 | 92.8 | 94.8
CC(=O)OCC(=O)[C@@]12N=C(C)O[C@@H]1C[C@H]1[C@@H]3CCC4=CC(=O)C=C[C@]4(C)[C@H]3[C@@H](O)C[C@@]12C [Deflazacort] | 90.6 | 90.3 | 97.1 | 77.3 | 89.6 | 92.4 | 95.6 | 99.2
O=C1[C@@H]2[C@H]3CC[C@H](C3)[C@@H]2C(=O)N1C[C@@H]1CCCC[C@H]1CN1CCN(c2nsc3ccccc23)CC1 [Lurasidone HCl] | 96.8 | 101 | 100 | 99.9 | 101 | 104 | 102 | 102
O=C(O)/C=C/c1ccc(Cn2ccnc2)cc1 [Ozagrel HCl] | 103 | 102 | 102 | 96.7 | 90.2 | 96.8 | 104 | 97.8
CCOC(=O)[C@H](CCc1ccccc1)N[C@H]1CS[C@H](c2cccs2)CN(CC(=O)O)C1=O [Temocapril HCl] | 102 | 102 | 104 | 112 | 104 | 77.1 | 102 | 110
O=NN(CCCl)C(=O)NC1CCCCC1 [Lomustine] | 90.8 | 100 | 93.4 | 66.3 | 108 | 96.2 | 102 | 67
CC(C)(C)c1ccc(C(O)CCCN2CCC(C(O)(c3ccccc3)c3ccccc3)CC2)cc1 (centres undefined) [Terfenadine] | 89 | 102 | 94.4 | 79.4 | 97.4 | 91.5 | 76.7 | 79.7
C=C1CC[C@H](O)C/C1=C/C=C1\CCC[C@]2(C)[C@@H]([C@H](C)CCCC(C)C)CC[C@@H]12 [Vitamin D3] | 104 | 89.6 | 54.7 | 109 | 94.8 | 70.8 | 66.2 | 116
CCN(CC)CC#CCOC(=O)C(O)(c1ccccc1)C1CCCCC1 (centres undefined) [Oxybutynin chloride] | 94.2 | 99.1 | 98.7 | 98.8 | 104 | 96.3 | 91.2 | 107

SMILES | relative cell viability [1] | relative cell viability [2] | relative cell viability [3] | relative cell viability [4] | relative cell viability [5] | relative cell viability [6] | relative cell viability [7] | relative cell viability [8]
CC(=O)/N=c1/sc(S(N)(=O)=O)nn1C [Methazolamide] | 100 | 109 | 108 | 109 | 110 | 105 | 99.7 | 108
CN1CCCCC1CCN1c2ccccc2Sc2ccc([S+](C)[O-])cc21 (centres undefined) [Mesoridazine Besylate] | 108 | 106 | 105 | 113 | 97 | 102 | 117 | 115
O=C(O)/C=C/c1ccc(Cn2ccnc2)cc1 [Ozagrel] | 102 | 97.4 | 85.7 | 29.5 | 105 | 107 | 90 | 18
COC(=O)CCc1ccc(OCC(O)CNC(C)C)cc1 (centres undefined) [Esmolol HCl] | 103 | 104 | 105 | 80.4 | 104 | 104 | 108 | 112
CC(=O)NS(=O)(=O)c1ccc(N)cc1 [sulfacetamide sodium] | 97.5 | 98.4 | 106 | 104 | 102 | 107 | 107 | 108
CCCCC(=O)N(Cc1ccc(-c2ccccc2-c2nnn[nH]2)cc1)[C@H](C(=O)O)C(C)C [Valsartan] | 104 | 97.5 | 80.6 | 51.6 | 98.1 | 95.6 | 93.8 | 45.1
COC(=O)[C@H](c1ccccc1Cl)N1CCc2sccc2C1 [Clopidogrel] | 105 | 103 | 106 | 111 | 108 | 111 | 105 | 119
NCCCC(O)(P(=O)(O)O)P(=O)(O)O [Alendronate] | 104 | 102 | 106 | 109 | 99.2 | 105 | 107 | 109
CCN[C@H]1CN(CCCOC)S(=O)(=O)c2sc(S(N)(=O)=O)cc21 [Brinzolamide] | 101 | 84.5 | 62.4 | 3.36 | 98.2 | 81.9 | 57.5 | 3.09
N[C@@H](Cc1ccc(O)c(O)c1)C(=O)O [Levodopa] | 110 | 109 | 107 | 110 | 104 | 101 | 108 | 104
O=c1[nH]c(=O)n(C2CCCO2)cc1F (centres undefined) [Ftorafur] | 101 | 103 | 104 | 96.9 | 100 | 101 | 114 | 89.2
COC(=O)C1=C(C)NC(C)=C(C(=O)OCCN2CCN(C(c3ccccc3)c3ccccc3)CC2)C1c1cccc([N+](=O)[O-])c1 (centres undefined) [Manidipine] | 103 | 103 | 99.6 | 105 | 102 | 99.2 | 103 | 103
CCN(CCCc1ccccc1)CCCc1ccccc1 [Alverine Citrate] | 107 | 110 | 102 | 110 | 102 | 105 | 106 | 113
CS(=O)(=O)c1ccc([C@@H](O)[C@@H](CO)NC(=O)C(Cl)Cl)cc1 [Thiamphenicol] | 104 | 104 | 109 | 104 | 101 | 96.9 | 95.9 | 86.5
C=CC(=O)N1CCC[C@@H](n2nc(-c3ccc(Oc4ccccc4)cc3)c3c(N)ncnc32)C1 | 98.9 | 96.6 | 101 | 102 | 101 | 90.2 | 90.5 | 102
CCN(CC)CC#CCOC(=O)C(O)(c1ccccc1)C1CCCCC1 (centres undefined) [Oxybutynin] | 97.2 | 99.9 | 101 | 102 | 109 | 103 | 104 | 101
